For 40 molecules, growth results are on record in PubChem BioAssay (NCI).

SMILES strings stand for the structures. Compounds without any hit were thinned out: in the full panel of roughly 83,000, 20% have a hit.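 Single-dose data. Exposure time 48 hours. Values below 10 considered active.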 A number with no mark means an inactive call. Activity calls are given as the source filed them.

The assay concerns HCT-15 colon. Briefly: NCI-60 one-dose screen, 48 h (100 = growth as untreated, 0 = no growth, -100 = all killed). To be noted: 10 µM unless noted. The procedure:
Growth inhibition of the HCT-15 human tumor cell line is measured as a screen for anti-cancer activity. Cells are grown in 96 well plates and exposed to the test compound for 48 hours. Compounds are tested at a single concentration, which is 10^-5 M for most compounds. The reported endpoint is percent growth (GI% or GIPRCNT), where numbers from 0 - 100% represent growth inhibition, and numbers from -100% - 0 represent cell death. For example, a value of 40 represents 60% growth inhibition. A value of 0 means no net growth occurred over the course of the experiment. A value of -40 indicates 40% of cells at the beginning of the experiment died by the end of the experiment. A value of -100 means all cells are dead at the end of the experiment.
NCI-60 Human Tumor Cell Lines Screen was performed using the standard one-dose NCI protocol, which is described in more detail at https://dtp.cancer.gov/discovery_development/nci-60/default.htm.
Compounds with GIPRCNT values below 10 were considered active. Activity score was based on GIPRCNT using the following formula: […]
Score is 0 for GIPRCNT values of 100 or above, 50 for GIPRCNT values of 0, and 100 for GIPRCNT values of -100.
Take `COc1ccc(OC)c(-c2nc(SCC(=O)c3ccc(Br)cc3)nc(Nc3ccc(S(N)(=O)=O)cc3)c2C#N)c1`: the growth was 22.1%.

On to `NC(N)=Nc1ccc(Oc2cccc(Oc3ccc(Cl)c(C(F)(F)F)c3)c2)cn1`, for which the growth was -83.7% (active).

For `COc1ccccc1-n1cc(C#N)c(N)c1C(=O)c1ccc(Br)cc1`, the growth is 35.1%.

For the molecule `CC/C(=C/c1cc(OC)ccc1O)c1ccc2cc(OC)ccc2[o+]1`, the growth was 23.9%.

Take `COc1ccccc1C(=O)Nc1cccc2c1C(=O)C(=O)C=C2`: the growth is 93.6%.

Consider `O=S(=O)(NC1c2ccccc2C[C@H]1O)c1ccc(Cl)cc1Cl` (stereo not given in full), for which the growth is 94.6%.

`CC(=O)c1ccc(Nc2nc(SCC(C)C)nc(-c3ccc(F)cc3)c2C#N)cc1`: the growth was 104%.

Take `Nc1nc(Nc2ccccc2SSc2ccccc2Nc2nc(N)nc(-c3ccccc3)n2)nc(-c2ccccc2)n1`: the growth is 48.5%.

`Nc1ccccc1NC(=O)c1ccc(NC(=O)C/C=C/c2cccnc2)cc1`: the growth is 30.2%.

Regarding `C#CC(=O)N(c1ccc(OC)cc1OC)C(C(=O)NCC(=O)OCC)c1cccs1` (stereo not given), the growth is 56.6%.

`Fc1ccc(-c2cc3nc(C(Cl)Cl)nc(-c4ccco4)n3n2)cc1`: the growth was 4.34% (active).

As to `CCCCCc1ccc(S(=O)(=O)Nc2cc(-c3csc(NC(=O)CN4CCN(C)CC4)n3)ccc2N2CCN(C)CC2)cc1`, the growth was -68.4% (active).

For the molecule `COc1ccc(-n2c(SCc3nnc(NC(=O)c4ccc(Br)cc4)s3)nc3cc(OC)c(OC)cc3c2=O)cc1`, the growth is 85.1%.

For the molecule `COc1cc(-c2nnc(SCc3ccc(O)c4ncccc34)n2-c2ccccc2)cc(OC)c1OC`, the growth was 12.8%.

Turning to `CC(=O)C1=C(C)NC(NNC(N)=S)=NC1c1ccccc1` (stereo not given), the growth was 105%.

Regarding `Nc1nc(N)c2c(n1)NC(c1ccc(Cl)cc1)CC(c1ccc(Nc3nc(NCCO)nc(N4CCOCC4)n3)cc1)=N2` (stereo not given), the growth is 53.7%.

For the molecule `CC1=NC2=NC(=O)/C(=C3/N=C(C)C=C(c4ccccc4)N3N)NN2C(c2ccccc2)=C1`, the growth was 107%.

Regarding `C=CCn1c(SCC(=O)Nc2ccc(C(=O)/C=C/c3ccc(C)cc3)cc2)nnc1-c1c[nH]c2ccccc12`, the growth is 71.5%.

Turning to `CCCCCc1ccc(S(=O)(=O)Nc2cccc(-c3csc(NC(=O)CN4CCN(C)CC4)n3)c2)cc1`, the growth was 11.7%.

In the case of `COc1cccc2c1CN(C(=O)c1ccc(O)c(C(=O)N3Cc4ccc(OCCC[P+](c5ccccc5)(c5ccccc5)c5ccccc5)cc4C3)c1)C2`, the growth is 102%.

As for `O=C(c1ccc(O)c(C(=O)N2Cc3ccc(OCCC[P+](c4ccccc4)(c4ccccc4)c4ccccc4)cc3C2)c1)N1Cc2cccc(F)c2C1`, the growth is 97.6%.

With `CCn1c(SCC(=O)Nc2cccc(C(=O)/C=C/c3ccc(C)cc3)c2)nc2ccccc2c1=O`, the growth was 49.2%.

For `COC(=O)/C=C/c1c(C2(C)NC(=O)c3ccccc3N2)c(=O)oc2ccc(Cl)cc12` (stereo not given), the growth was 91.4%.

Take `c1cn2c(ccc3nc(-c4cn[nH]c4)c4c(c32)CCCC4)n1`: the growth was 35.1%.

Turning to `CCNC(=O)N1CCc2cc(OC)c(OCCc3ccc(OC)cc3)cc2C1c1ccc([N+](=O)[O-])cc1C` (stereo not given), the growth was 7.24% (active).

Regarding `Cn1cc(CNc2nc3ccc(OC/C(=C/F)CN)cc3o2)ccc1=O`, the growth is 103%.

`CC1(C)CC[C@]2(CN)CC[C@]3(C)C(=CC[C@@H]4[C@@]5(C)CCCNC(C)(C)[C@@H]5CC[C@]43C)[C@H]2C1`: the growth was 71.7%.

On to `CS(=O)(=O)c1ncc(-c2ccccc2)cn1`, for which the growth is 89.1%.

For `C#CCn1cccc1CNc1ccc(OC)cc1`, the growth was -79.2% (active).

Turning to `COc1cc(-c2nn(C(C)(C)C)cc2-c2ccnc(NCCCNS(=O)(=O)c3ccc(C)cc3)n2)ccc1Cl`, the growth is 80.5%.

Take `C[C@@H]1C[C@H]2C(=O)O[C@@H](C)C(NC(=O)[C@H](Cc3cc(F)cc(F)c3)NC(=O)Nc3ccc(Cl)cc3F)C(=O)N3CCC[C@H]3C(=O)N3CCCC[C@H]3C(=O)N[C@@H](CO)C(=O)N2C1` (stereo not given in full): the growth is 13.2%.

On to `O=C(CSc1nc2ccccc2c(=O)n1-c1ccccc1)Nc1cccc(C(=O)/C=C/c2ccccc2)c1`, for which the growth was 76.4%.

Turning to `O=C(Cn1cc(-c2ccccc2)nn1)Nc1nc(-c2ccc(Cl)cc2)cs1`, the growth was 94.4%.

Regarding `CNC(=O)c1c(NC(=O)c2ccccc2C(F)(F)F)sc2c1CCC(=O)C2`, the growth was 9.11% (active).

Take `Cc1ccc(-c2nnc(SCc3ccc(O)c4ncccc34)o2)cc1`: the growth was 10.8%.

In the case of `Cc1ccc(S(=O)(=O)N(CC[C@@H]2C[C@H]2c2cc3ccccc3o2)S(=O)(=O)c2ccc(C)cc2)cc1`, the growth was 94.5%.

In the case of `CCn1c(SCC(=O)Nc2cccc(C(=O)/C=C/c3ccc(Br)cc3)c2)nc2ccccc2c1=O`, the growth was 65%.

On to `COc1cc(/C=N/NC(=O)c2cn(C3CC3)c3c(OC)c(N4CC5CCCNC5C4)c(F)cc3c2=O)ccc1O` (stereo not given), for which the growth was 32%.

Take `CC(O)c1cc2ccccc2c(=O)o1` (stereo not given): the growth was 103%.

On to `CCNC(=O)N1CCc2cc(OC)c(OCCc3ccc(OC)cc3)cc2C1c1ccc(OC)cc1C` (stereo not given), for which the growth is 10.8%.
